Compound activity: PubChem BioAssay, National Center for Advancing Translational Sciences (NCATS)
VACV Venus inh: qHTS for Stage-Specific Inhibitors of Vaccinia Orthopoxvirus: Venus Reporter Primary qHTS | Vaccinia virus Venus reporter expression, fluorescence | Potency, µM (top dose mostly 36.5 µM), without a hit: top-dose activity change, negative = inhibition, actives largely listed as inhibitors | actives 0.46% (n = 330,000); calls by dose curve; tested in A549 cells; also: nearly all actives have a fitted effect of over 30% in size
VACV mCherry inh: qHTS for Stage-Specific Inhibitors of Vaccinia Orthopoxvirus: mCherry Reporter Primary qHTS. Potency, µM (series often up to 36.5 µM), for inactives: at the highest dose activity change, negative = inhibition, hits mostly inhibitors. AID 720579, 2013. actives 0.63% (n = 310,000). Vaccinia virus mCherry reporter infection, fluorescence; calls by dose curve; tested in A549 cells; also: nearly all actives have a fitted effect of over 35% in size
Lassa entry inh: qHTS for Inhibitors of binding or entry into cells for Lassa Virus; Lassa virus pseudotype entry inhibition, cell reporter; actives 1.2% (n = 300,000); Potency, µM (titrated, usually from 37.9 µM), without a hit: at the highest dose activity change, negative = inhibition, usual class: inhibitors; calls by dose curve; tested in HEK293 cells; also: nearly all actives have a fitted effect of over 50% in size
Marburg entry inh: qHTS for inhibitors of binding or entry into cells for Marburg Virus. Marburg virus pseudotyped entry inhibition, cell reporter. Potency, µM (series often up to 37.8 µM), without a hit: at the highest dose activity change, negative = inhibition, hits mostly inhibitors. actives 1.8% (n = 300,000). AID 540276, 2011; calls by dose curve; tested in HEK293 cells
Starred values were filed as active, the others as inactive; ! = repeats disagree; [ ] = dose if it differs, or a comment. Sampled rows, rich in hits. Any-hit rate of the full collection: about 2.5%. % is scaled to controls: 0 for no effect and ±100 for the full control effect; potency is read from the fitted curve at half-maximal effect.

How did CCCCn1nc2cc(C(=O)NCC34CC5CC(CC(C5)C3)C4)ccc2c1OC do in these assays?
VACV Venus inh: inconclusive; VACV mCherry inh: 6.31µM*

What do the screens show for `CCC1(C2CCN(C(=O)c3cc(F)ccc3F)CC2)NC(=O)N(CCc2scnc2C)C1=O` (stereo not drawn)?
VACV Venus inh: 20.6%; VACV mCherry inh: -5.0%

How did O=C(CCCN1C(=O)/C(=C/c2ccccc2Cl)SC1=S)NNC(=O)c1ccccc1Cl do in these assays?
VACV Venus inh: inconclusive; VACV mCherry inh: 11.2µM*; Lassa entry inh: inconclusive; Marburg entry inh: 6.31µM*

How did N#Cc1nc(-c2ccc(OCc3ccccc3Cl)cc2)oc1N1CCCCCC1 do in these assays?
VACV Venus inh: -12.6%; VACV mCherry inh: 26.8%

Results for COc1cc(-c2cc(NC=O)c3ncc(-c4ccc(C(C)=O)cc4)n3c2)ccc1O ?
VACV Venus inh: 11.2µM*; VACV mCherry inh: 10µM*

Results for CC[n+]1c(/C=C/C=C/c2ccc(N(C)C)cc2)sc2ccccc21 ?
VACV Venus inh: inconclusive; VACV mCherry inh: inconclusive; Lassa entry inh: inconclusive; Marburg entry inh: 1.78µM*

How did CC1CCCCN1Cc1c(O)ccc2c(=O)c(-c3nc4ccccc4s3)c(N)oc12 (stereo not drawn) do in these assays?
VACV Venus inh: -16.5%; VACV mCherry inh: -13.2%; Lassa entry inh: inconclusive; Marburg entry inh: 2.51µM*

What do the screens show for `CCOC(=O)c1c(-c2ccc(C)cc2)csc1NC(=O)C1CCCO1` (stereo not drawn)?
VACV Venus inh: -10.6%; VACV mCherry inh: inactive; Lassa entry inh: inconclusive; Marburg entry inh: inconclusive

How did Cc1[nH]nc(Nc2ccccc2)c1[N+](=O)[O-] do in these assays?
Lassa entry inh: inconclusive; Marburg entry inh: 13.3%

How did Cc1cnc(-n2ncc(C(=O)N(CCO)C(C)C)c2-c2cccs2)nc1-c1ccc(F)cc1 do in these assays?
VACV Venus inh: -16.2%; VACV mCherry inh: -18.2%

Results for O=C(NC(c1ccc(Cl)cc1)c1cc(Cl)c2cccnc2c1O)c1cccnc1 (stereo not drawn) ?
VACV Venus inh: -24.1%; VACV mCherry inh: -17.3%; Lassa entry inh: inconclusive; Marburg entry inh: inconclusive

How did COC(=O)C1CCN(Cc2ccc3c(c2)CN(C(=O)c2cc(C4CC4)on2)CCO3)CC1 do in these assays?
VACV Venus inh: 8.7%; VACV mCherry inh: -3.3%

How did COc1ccc2[nH]c3c(Cl)ncnc3c2c1 do in these assays?
VACV Venus inh: -11.1%; VACV mCherry inh: -0.2%; Lassa entry inh: -23.1%; Marburg entry inh: inconclusive

How did C[C@@H]1CN([C@H](C)CO)C(=O)Cc2cc(NC(=O)Nc3ccccc3)ccc2O[C@@H]1CN(C)Cc1ccc2c(c1)OCO2 do in these assays?
VACV Venus inh: 28.2µM*; VACV mCherry inh: inconclusive

How did Cc1c(C(=O)NC(C)(C)C)sc2ncnc(NCCN(C)C)c12 do in these assays?
VACV Venus inh: -16.9%; VACV mCherry inh: -12.5%

How did COc1ccccc1C(=O)N1CCCC(c2nc(SCCN3CCOCC3)ncc2C)C1 (stereo not drawn) do in these assays?
VACV Venus inh: -0.3%; VACV mCherry inh: -10.9%

Results for CCNC1=C(Cl)C(=O)c2ccccc2C1=O ?
VACV Venus inh: inconclusive; Lassa entry inh: -13.6%; Marburg entry inh: -18.5%

What do the screens show for `Cc1ccc(NS(=O)(=O)c2cc3c4c(cccc4c2)C(=O)NC3=O)cc1C`?
VACV Venus inh: 10µM*; VACV mCherry inh: 12.6µM*; Lassa entry inh: inconclusive; Marburg entry inh: inconclusive

Results for Cc1cc(C(=O)N/N=C/c2cc(Br)ccc2OC(=O)c2ccccc2Cl)n[nH]1 ?
VACV Venus inh: inconclusive; VACV mCherry inh: 6.31µM*; Lassa entry inh: 10µM*; Marburg entry inh: 10µM*

Results for COc1cc(/C=C2\CCC/C(=C\c3ccc(O)c(OC)c3)C2=O)ccc1O ?
VACV Venus inh: inconclusive; VACV mCherry inh: 6.31µM*; Lassa entry inh: inconclusive; Marburg entry inh: inconclusive

Results for COC(=O)C1=C(C)NC(C)=C(C(=O)OCCN(C)Cc2ccccc2)C1c1cccc([N+](=O)[O-])c1 (stereo not drawn) ?
VACV Venus inh: -16.3%; VACV mCherry inh: -8.4%; Lassa entry inh: 7.3µM*!; Marburg entry inh: 16.4µM*

How did O=C(Nc1ccc(NC(=O)C2CC2)cn1)c1ccccc1 do in these assays?
VACV Venus inh: 8.9%; VACV mCherry inh: 2.0%; Lassa entry inh: 5.62µM*; Marburg entry inh: inconclusive

Results for CCCn1ncc(CN2CCC(C(=O)Nc3cccc(-c4cccc(F)c4)c3)CC2)c1C ?
VACV Venus inh: inconclusive; VACV mCherry inh: inconclusive; Lassa entry inh: inconclusive; Marburg entry inh: 2.51µM*

What do the screens show for `CN1Cc2c(N3CCOCC3)nc3sc(C#N)c(N)c3c2CC1(C)C`?
VACV Venus inh: -8.1%; VACV mCherry inh: -4.5%; Lassa entry inh: inconclusive; Marburg entry inh: -9.6%[46.1 µM]

Results for Cc1cccc(NC(=O)c2onc3c2CCCC3)n1 ?
VACV Venus inh: -14.4%; VACV mCherry inh: inactive; Lassa entry inh: inconclusive; Marburg entry inh: 1.26µM*

Results for COC(=O)c1cccc(NC(=O)c2onc3c2CCCC3)c1 ?
VACV Venus inh: -10.5%; VACV mCherry inh: -2.3%; Lassa entry inh: inconclusive; Marburg entry inh: 9.2µM*

Results for CCCN1C(=O)COc2ccc(-c3n[nH]c(=O)c4ccccc34)cc21 ?
VACV Venus inh: -25.7%; VACV mCherry inh: -17.5%; Lassa entry inh: -1.7%[46.1 µM]; Marburg entry inh: 10µM*

Results for COc1ccc(-c2csc(NC(C)c3nc4cc(Cl)c(Cl)cc4n3CCOCCO)n2)cc1 (stereo not drawn) ?
VACV Venus inh: -22.2%; VACV mCherry inh: inconclusive

Results for CC(=O)Nc1cc(-c2cccnc2)cn2c(-c3cccc(C(F)(F)F)c3)cnc12 ?
VACV Venus inh: 12.6µM*; VACV mCherry inh: 10µM*

What do the screens show for `COC(=O)[C@@]1(C=C2c3ccc(F)cc3[C@@H](OC)[C@@H]2C)[C@@H]2CC=C[C@@H]21`?
Marburg entry inh: -0.3%[14.2 µM]

How did O=C(Nc1ccc2oc(-c3ccncc3)nc2c1)c1ccc([N+](=O)[O-])o1 do in these assays?
VACV Venus inh: inconclusive; VACV mCherry inh: 10µM*; Lassa entry inh: -26.1%[46.1 µM]; Marburg entry inh: inconclusive

How did COC(=O)c1c(OCc2ccccc2)cc(=O)n2c1CCN(Cc1cccc(C)n1)CC2 do in these assays?
VACV Venus inh: 0.0%; VACV mCherry inh: -0.5%

What do the screens show for `O=C(Nc1nc2cc3c(cc2s1)OCCO3)c1cccc(N2C(=O)CCC2=O)c1`?
VACV Venus inh: -4.6%; VACV mCherry inh: inactive

How did O=S(=O)(c1ccc2c(Cl)cccc2c1)N1CCN(c2nc(-c3cccs3)nc3ccccc23)CC1 do in these assays?
VACV Venus inh: -14.1%; VACV mCherry inh: -1.9%

What do the screens show for `COc1cccc(-c2cc3c(c(OC)c2)OCCN(Cc2cccn2-c2ccccn2)C3)c1`?
VACV Venus inh: -0.6%; VACV mCherry inh: -16.2%

What do the screens show for `Clc1ccc2c(N/N=C/c3cccnc3)ccnc2c1`?
VACV Venus inh: -20.5%; VACV mCherry inh: inconclusive; Lassa entry inh: inconclusive; Marburg entry inh: inconclusive

What do the screens show for `Clc1ccc2c(c1)C(C1=NCCN1)c1ccccc1CS2` (stereo not drawn)?
VACV Venus inh: -29.1%; VACV mCherry inh: -17.8%; Lassa entry inh: inconclusive; Marburg entry inh: 1.3µM*
